# PubChem BioAssay AID686978 (National Center for Advancing Translational Sciences (NCATS), 2013)
# The whole screen tested about 420,000 compounds, of which about 64,000 (15%) were called active. Roughly 27% stayed inconclusive and do not appear here. Only a sample is shown. Unmarked numbers belong to inactive results. The call rests on the fitted dose curve; in most records, active means well fitted inhibition curve with a large enough effect; inconclusive means small, poorly fitted or top-dose-only effect; inactive means flat fitted curve, though single readings scatter.
# Assay: qHTS for Inhibitors of human tyrosyl-DNA phosphodiesterase 1 (TDP1): qHTS in cells in absence of CPT; further: nearly all actives have a fitted effect of over 55% in size
# Conditions: DT40 Tdp1-/- hTDP1 cells, no CPT, ATP luminescence, 48 h; activity change, negative = growth inhibition: at 46.2 µM (top of the series)
# How it was run: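 Seeded 400 DT40-hTDP1 cells/well (vehicle DMSO, no 20 nM CPT); pinned compounds; ≥48 hr at 37 °C; CellTiter-Glo luminescence as viability measure.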
# On the % scale 0 is the no-effect control and ±100 the full control effect; potency means the concentration at half of the fitted maximal effect.
SMILES,Potency,"activity change, negative = growth inhibition"
CN1CCN(CCCCOc2cccc3ccccc23)CC1,16.4 µM (active),
Cc1ccc(C(=O)COC(=O)CCN2C(=O)C3C4CC(C(Br)C4Br)C3C2=O)cc1 (stereo not given),,2.81%
CN1CCN(NC(=O)Nc2ccc(Br)cc2)CC1,,8.78%
COC(=O)C1=C(C(=O)OC)[C@@H]2N(C)c3ccccc3[C@@]23C[C@@H](C(=O)OC)N(C(C)=O)C3=N1,,1.75%
O=C(O)c1ccccc1CSc1nc2ccccc2s1,,-19.5%
CCn1c(CSc2ncccn2)nnc1SCC(=O)N1c2ccccc2CC1C (stereo not given),,-7.77%
COc1ccc(-c2nn3c(=O)cc(CN4CCN(C(=O)c5ccc(OC)c(OC)c5)CC4)nc3s2)cc1,,-28.5%
CCOc1ccc(C(=O)c2cn(Cc3ccccc3OC)c3ccc(F)cc3c2=O)cc1,20.6 µM (active),
CCOCCN(C=O)c1cccc(OC)c1,,-14.8%
O=C(c1cc2ccccc2o1)N1CCN(S(=O)(=O)c2ccc(Cl)s2)CC1,14.6 µM (active),
C=C(C)CSc1nnc(-c2ccc(C)cc2)n1N,,-3.9%
CC(=O)/C(C)=N\O,,-5.03%
COc1ccc(-c2nc3nc(C)cc(C)n3c2Nc2c(C)cccc2C)cc1,18.4 µM (active),
O=C(NCCCn1ccnc1)c1cc2c(s1)CCCC2,,13%
CCOC(=O)c1c(C)[nH]c(C)c1S(=O)(=O)N1CCCC(C(=O)NCc2ccccc2Cl)C1 (stereo not given),,-27.1%
CSCCC(NC(=O)c1ccco1)C(=O)OCC(=O)Nc1ncc(Cl)c(C)c1Cl (stereo not given),,-20%
COc1cc(OC)c(C(=S)N2CCCC2)cc1OC,,-1.59%
CCCCn1c(N)c(N(CCC(C)C)C(=O)c2ccc([N+](=O)[O-])o2)c(=O)[nH]c1=O,,-25.2%
CCc1cccc(OC2OC(CO)C(O)C(O)C2NC(C)=O)c1 (stereo not given),,-2.2%
CC(C)c1nc(CNC(=O)CC2C(=O)NCCN2Cc2ccoc2)cs1 (stereo not given),,-1.5%
CCc1ccc(C2C(C(=O)Nc3ccccc3)=C(C)Nc3c(C(=O)Nc4ccc(C)cc4)cnn32)cc1 (stereo not given),23.1 µM (active),
Cc1ccc(Cl)cc1NC(=O)Cc1ccc(-n2c(C)nc3cccnc32)cc1,23.1 µM (active),
OCCC1CN(Cc2ccccc2-c2ccco2)CCN1Cc1ccsc1 (stereo not given),,-34.4%
CCOc1ccc(C(=O)NC2CCN(S(=O)(=O)CC)CC2)cc1,,-14.8%
O=C(O)CCC(=O)O,,0.325%

SMILES,Potency,"activity change, negative = growth inhibition"
CN(C(=O)CSc1nc(C2CC2)nc2ccccc12)c1nc(-c2ccccc2)cs1,20.6 µM (active),
O=C(CSc1ccccc1F)NC1CCS(=O)(=O)C1 (stereo not given),,4.81%
Nc1ncnc2c1ncn2[C@@H]1O[C@H](CNC(=O)[C@H](N)Cc2cccnc2)[C@@H](O)[C@H]1O,,14.7%
COC(=O)c1ccc2nc(-c3ccc(F)cc3)c(Cc3ccc(C)cc3)n2c1,,-27.5%
Nc1ncnc2c1ncn2[C@@H]1O[C@H](C(=O)N2CCSC2)[C@@H](O)[C@H]1O,,-25.8%
O=C(Nc1nonc1-c1ccc(Cl)cc1)c1ccco1,,-16.8%
CCOc1cccc(NC(=O)c2ccc(F)c(S(=O)(=O)N(CC)c3cccc(C)c3)c2)c1,25.9 µM (active),
CCOC(=O)[C@]12CCC=C1N(Cc1ccccc1)C(=O)[C@H](CC(=O)N1CCCC1)C2,,-25.7%
Cc1ccc(OC(=O)c2cc3ccccc3o2)cc1,,-2.8%
COc1ccc(OC)c(NC(=O)C2CCCN2S(=O)(=O)c2cccc3nsnc23)c1 (stereo not given),,-11.2%
Cc1cccc(C)c1NC(=O)NC1=CCCN1C,,-1.42%
O=C(NCc1ccc2c(c1)OCO2)c1ccc2c(c1)C(=O)N(CC1CCCO1)C2=O (stereo not given),inactive,
CCCCN(CC)CCNC(=O)c1[nH]c(C)c(C(C)=O)c1C,,1.12%
COc1c(F)c(F)c(C(=O)O)c(Nc2ccccc2C)c1F,,-8.56%
COC(=O)c1sc(NC(=O)c2ccc(OC)cc2OC)nc1C,,-21.8%
COc1ccc(CCNS(=O)(=O)c2cccc([N+](=O)[O-])c2)cc1,,5.04%
CC1CCCCC12NC(=O)N(CC(=O)Nc1ccc(S(=O)(=O)Nc3ncccn3)cc1)C2=O (stereo not given),,-14.9%
CC1CCCCN1S(=O)(=O)c1ccc(F)c(C(=O)Nc2ccccc2C(F)(F)F)c1 (stereo not given),18.4 µM (active),
O=C(CSc1ncnc2c1nnn2Cc1ccc(F)cc1)NC1CCCC1,,1.56%
O=C(NCCCn1ccnc1)C(=O)c1cn(CC(=O)N2CCCCCC2)c2ccccc12,,-0.34%
CCCCn1nc(C(=O)N2CCc3ccccc32)c2ccccc2c1=O,16.4 µM (active),
Cc1cc(NC(=O)c2ccccc2C)no1,,6.48%
COc1ccc(NS(=O)(=O)c2ccc(Oc3c(C#N)cccc3C#N)cc2)cc1,5.8 µM (active),
C=CCOc1ccc(Cl)cc1CNCCCN1CCOCC1,,-26.3%
CC(=O)Nc1ccc(NC(=O)CSc2nnc(COc3ccccc3C)n2CC2CCCO2)cc1 (stereo not given),,-6.91%
